VHR inh color = VHR1 (DUSP3) phosphatase inhibition. actives 0.7% (n = 50,000). recombinant VHR phosphatase, colorimetric substrate read-out. P51452. inhibition, % at 20 µM; in the data active = inhibition above about 60%
Target sequence (P51452 whole entry, looked up): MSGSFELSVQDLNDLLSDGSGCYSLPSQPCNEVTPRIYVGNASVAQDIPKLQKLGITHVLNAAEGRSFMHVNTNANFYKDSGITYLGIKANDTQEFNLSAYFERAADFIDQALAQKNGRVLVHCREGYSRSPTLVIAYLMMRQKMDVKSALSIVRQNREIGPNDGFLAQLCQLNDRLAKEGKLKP
Each line names hits and unclear results; the compound was inactive in the other large screens. Many of the other results were omitted from the sample, so hits are more common in it than they were.

Cc1ccc(-c2csc(N)c2C(=O)OC(C)C)cc1	none
O=C(/C=C/c1cccs1)OCCNC(=O)c1cccnc1	none
COc1ccccc1C(=O)N1CCN(Cc2ccc(Cl)cc2)CC1	none
O=C(O)CN1C(=O)/C(=C\c2ccc(-c3ccccc3Cl)o2)SC1=S	VHR inh color 83
CC(C)C1=NN2C(=N)/C(=C/c3ccc(-c4cccc([N+](=O)[O-])c4)o3)C(=O)N=C2S1	none
COc1ccc(C)cc1NC(=O)C(=O)NCc1ccccn1	none
Cn1c(-c2ccc(-c3nc4cnccc4n3C)cc2)nc2cnccc21	VHR inh color 71
CCc1ccc(C(=O)/C=C/c2ccc(-c3cccc([N+](=O)[O-])c3)o2)cc1	none
COc1cccc(C(=O)/C=C/c2ccccc2OC)c1	none
CCOC(=O)c1ccc(N2NC(=O)/C(=C/c3ccc(Cl)c([N+](=O)[O-])c3)C2=O)cc1	none
Cc1ccc(N2NC(=O)/C(=C\c3ccco3)C2=O)cc1C	none
O=C(O)CC(Cc1ccc(Br)cc1)C(=O)O (configuration not stated)	none
Cc1ccc(-n2c(O)c(/C=C3\C=Nc4ccccc43)c(=O)[nH]c2=S)cc1	VHR inh color 64
O=C(Cn1cnc2ccccc21)N=Nc1c(O)[nH]c2ccccc12	none
O=C(COc1ccc2ccccc2c1)Nc1ccc(Br)c(Cl)c1	VHR inh color 114
CCOC(=O)C1=NN(C(=O)c2ccncc2)C(O)(C(C)(C)C)C1 (configuration not stated)	none
CCOC(=O)C1=NNC2C(=O)N(c3cc(OC)ccc3OC)C(=O)C12 (configuration not stated)	none
Clc1ccccc1CSc1nnnn1-c1ccccc1	none
O=C(O)c1cccc2c1NC(c1cccc3ccccc13)C1CC=CC21 (configuration not stated)	none
COc1cc(OC)cc(C(=O)NC2CCCCCC2)c1	none
O=C1NC(=O)N(c2ccccc2)C(=O)/C1=C/c1ccc(-c2ccccc2C(=O)O)o1	none
O=C1NN(c2ccccc2)C(=O)/C1=C/c1ccc(-c2cccc([N+](=O)[O-])c2)o1	none
CC(=O)CC1C(C#N)=C(N(C)C)N(c2ccc([N+](=O)[O-])cc2)c2c1n(C)c1ccccc21 (configuration not stated)	none
O=C(NNC(=O)c1ccco1)C(=O)N1CCCC1	none
CCOC(=O)c1c(NC(C)=O)sc2cc(C(C)(C)C)ccc12	none
O=C(N/N=C/c1ccccc1O)c1n[nH]c2c1CCC2	none
Cc1cc(Br)ccc1N1C(=O)/C(=C/c2ccc(N(C)C)cc2)C(=O)NC1=S	VHR inh color 69.1
COc1ccc(-n2cnc3cc(NC(C)=O)ccc32)cc1	VHR inh color 96.8
O=C(COc1ccc(Cl)cc1)N1CCN(C(=O)COc2ccc3ccccc3c2)CC1	none
CCN(CC)CCCNC(=O)c1cc(Cl)ccc1Cl	none
CC(=O)NCC(O)(c1ccc(C)cc1)c1ccc(C)cc1	none
CC(C)C1=NN2C(=N)/C(=C/c3cc(Cl)ccc3OCc3ccccc3)C(=O)N=C2S1	none
CC(=O)c1ccc(N2C(=O)C=CC2=O)cc1	VHR inh color 84
COC(=O)c1sc2nc(-c3ccccc3)nc(N3CCOCC3)c2c1C	none
COC(=O)c1c(C)oc2ccc(OC(=O)N3CCOCC3)cc12	none
O=C1NC(=O)N(c2ccc(Cl)cc2)C(=O)/C1=C/c1ccc(Br)o1	none
CCN1C(=O)/C(=C/c2ccoc2)C(=O)NC1=S	VHR inh color 93
COc1ccc2c(c1)c1c3n2CCN(C(=S)Nc2ccccc2)C3CCC1 (configuration not stated)	none
C=CCN1C(=O)/C(=C\c2ccc(-c3cc([N+](=O)[O-])ccc3C)o2)C(=O)NC1=S	VHR inh color 74.3
O=C1NC(=S)N(c2ccc(Br)cc2)C(=O)/C1=C/C=C/c1ccccc1	none
O=C(CCCCCCCCC(=O)N/N=C/C1CC=CCC1)N/N=C/C1CC=CCC1 (configuration not stated)	none
O=C1NC(=O)/C(=C\c2cccc(Cl)c2)S1	none
C(=N\N1CCN(c2ccccc2)CC1)/c1ccc(-c2ccccc2)cc1	none
CCC(=O)N1CCN(c2ccc(C(C)=O)cc2F)CC1	none
Cc1ccc(/C=C2\SC(=S)N(CC(=O)O)C2=O)o1	none
COc1cc(C2/C(=C(\O)c3ccc([N+](=O)[O-])cc3)C(=O)C(=O)N2CCCCCC(=O)O)ccc1O (configuration not stated)	none
O=C(Nc1cccc2ccccc12)C1CC2CCC1C2 (configuration not stated)	none
O=C(CCC1CCCC1)Nc1cccc(F)c1	none
CCN1C(=O)C(=Cc2cccn2-c2ccc([N+](=O)[O-])cc2)C(=O)N(CC)C1=S	VHR inh color 72.9
Cc1c(-c2ccc(Cl)cc2Cl)nc2ccccc2c1C(=O)NCc1ccc2c(c1)OCO2	none
C=CCN1C(=O)NC(=O)C(=Cc2cccn2C)C1=O	none
CCOc1cc(/C=N/n2cnnc2)ccc1OCCOc1ccc(C)cc1	none
COc1ccc(N=C(Sc2nc3ccccc3s2)c2ccc([N+](=O)[O-])cc2[N+](=O)[O-])cc1	none
COc1ccc(NC(=S)NC(=O)/C=C/c2ccc([N+](=O)[O-])cc2)cc1	none
COC(=O)C1C2C(=O)N(c3ccc([N+](=O)[O-])cc3)C(=O)C12c1ccc(C)cc1 (configuration not stated)	VHR inh color 116
Cc1cc(/C=C2/NC(=O)NC2=O)c(C)n1-c1ccc(C(C)(C)C)cc1	none
COc1ccc(-n2cnc(/N=C/N(C)C)c2C(=O)c2cccc([N+](=O)[O-])c2)cc1	none
COC(=O)c1ccccc1NC(=O)c1cc(-c2ccccc2)nc2ccccc12	none
C=CCOc1ccc(Cl)cc1/C=C1/C(=N)N2N=C(CCC)SC2=NC1=O	VHR inh color 108
O=C(Nc1ccc(Cl)cc1)c1ccc(Br)o1	none
Cc1cc2nc(-c3ccc(Cl)c(NC(=O)c4ccco4)c3)oc2cc1C	none
O=C(O)/C(=C/c1ccccc1)c1c(F)c(F)c(F)c(F)c1F	none
COc1ccc(N2C(=O)/C(=C/c3ccc(-c4ccccc4[N+](=O)[O-])o3)C(=O)NC2=S)cc1	VHR inh color 81.3
Cc1cc(/C=C2/SC(=O)NC2=O)c(C)n1-c1cccc(Cl)c1	none
Cc1ccc(/C=N/n2cnnc2)cc1[N+](=O)[O-]	none
O=C(O)c1cc(C23CC4CC(CC(C4)C2)C3)nc2ccccc12	none
Cc1cc(OCC(=O)NCc2ccc(F)cc2)ccc1Br	none
Cc1ccc(N2NC(=O)/C(=C/c3cc([N+](=O)[O-])ccc3Cl)C2=O)cc1C	VHR inh color 64
O=C(COc1ccc2ccccc2c1)Nc1cccc(Br)c1	none
CC1=NN(c2ccccc2)C(=O)C1C(c1ccccc1O)c1c(C)[nH]n(-c2ccccc2)c1=O (configuration not stated)	none
N#C/C(=C\c1ccc(-c2cccc(C(F)(F)F)c2)o1)C(N)=O	none
O=C(CNC(=O)c1ccccc1)OCC(=O)c1ccc(Cl)cc1	none
O=C(O)CC(Cc1ccccc1)C(=O)O (configuration not stated)	none
Cc1cc([N+](=O)[O-])ccc1NC1CCC(c2ccccc2)CC1 (configuration not stated)	none
CCc1cc(=O)oc2cc(OCc3cccc(C)c3)ccc12	none
O=C1NC(=S)N(c2ccc(Cl)cc2)C(=O)/C1=C/c1ccc(-c2ccc(C(=O)O)cc2)o1	none
COc1ccccc1N1C(=O)NC(=O)/C(=C\c2cc3ccccc3n2C)C1=O	none
CCOc1cc(/C=C2\SC(N3CCN(C4=NC(=O)/C(=C\c5ccc(O)c(OCC)c5)S4)CC3)=NC2=O)ccc1O	VHR inh color 88.2
Cc1cc(/C=N/n2cnnc2)c(C)n1-c1ccc(F)cc1	none
O=C(O)/C=C/c1ccc(-c2ccc(Cl)c(Cl)c2)o1	none
c1ccc(NC2=Nc3cccc4cccc2c34)cc1	none
O=C1NC(=O)N(c2ccccc2)C(=O)/C1=C\c1ccc(-c2cccc(C(=O)O)c2)o1	none
COc1cc(/C=C2/C(=N)N3N=C(C(C)C)SC3=NC2=O)cc(Cl)c1OCCOc1ccccc1	none

High-throughput results as filed in PubChem.
